Only some compounds are listed: those with a hit (about 5.9% of all), similar ones and a draw of the others.
Coupling enz: counter-screen for Giardia aldolase inhibitors: coupling enzyme system. AID 2472. coupling enzyme system counterscreen, AmpLite Red fluorescence. 0.67% of 290,000 active. activity change, negative = inhibition, % at 58.2 µM, hits read low; in the data active means activity change below about -30%
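Fluorescence at 525 nm excitation and 598 nm emission measured inhibition of the coupled detection system without aldolase. Compounds (at 57.5 uM final) were preincubated 10 min at room temperature with coupling enzyme reagent before a 20 min substrate/AmpLite Red step.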
TrxR1 substrate: rat thioredoxin reductase 1 substrate activity | O89049 | Potency, µM (doses to about 114 µM), inactives show at the top dose activity change, negative = substrate turnover | 0.01% of 390,000 active | purified TrxR1 substrate turnover, NADPH consumption readout; further: potency means the concentration at half of the fitted maximal effect; nearly all actives have a fitted effect of over 50% in size
Target sequence (O89049 whole entry, looked up): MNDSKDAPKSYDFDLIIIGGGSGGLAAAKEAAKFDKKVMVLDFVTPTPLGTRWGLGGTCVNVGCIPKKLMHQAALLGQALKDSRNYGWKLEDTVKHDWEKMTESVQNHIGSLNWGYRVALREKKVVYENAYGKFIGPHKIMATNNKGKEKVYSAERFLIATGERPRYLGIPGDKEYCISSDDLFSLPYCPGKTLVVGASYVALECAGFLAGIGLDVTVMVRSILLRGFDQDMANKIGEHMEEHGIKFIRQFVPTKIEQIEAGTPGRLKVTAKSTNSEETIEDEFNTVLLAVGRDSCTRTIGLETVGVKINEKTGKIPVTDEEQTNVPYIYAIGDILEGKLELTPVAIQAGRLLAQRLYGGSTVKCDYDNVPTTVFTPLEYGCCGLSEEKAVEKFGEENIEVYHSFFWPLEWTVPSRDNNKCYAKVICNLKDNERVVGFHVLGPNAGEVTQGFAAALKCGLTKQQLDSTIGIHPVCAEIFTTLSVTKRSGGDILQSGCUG
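Rat TrxR1, dispensed at 90 nM, was prereduced with 400 uM NADPH (final) for 5 min at ~22 deg C, then incubated with compound 15 min before 400 uM selenite. A first-read NADPH fluorescence drop versus no-compound background flagged substrates.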
GALK inh: blocks human galactokinase activity | Purified GALK, Kinase-Glo residual ATP luminescence | Potency, µM (highest dose often 57.5 µM), without a hit: at the highest dose activity change, negative = inhibition, most hits filed as inhibitors | 0.007% of 270,000 active | AID 1868; further: potency means the concentration at half of the fitted maximal effect
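The enzyme phosphorylates galactose (100 uM) using ATP (35 uM); inhibition is detected as higher residual ATP, quantified by bioluminescence after 1 h reaction at room temperature, pH 8.0.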
RORg inh: blocks mouse ROR gamma transcriptional activity; AID 2551; Drosophila S2 Gal4-RORgamma UAS-luciferase reporter, 20 h; 5.4% of 310,000 active; Potency, µM (doses to about 53.6 µM), for the others: at the top dose activity change, negative = inhibition, actives largely listed as inhibitors; P51450; further: potency means the concentration at half of the fitted maximal effect; nearly all actives have a fitted effect of over 60% in size
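ROR gamma transcriptional activity was tracked as Gal4-UAS luciferase output in stably transfected Drosophila Schneider cells, with compound added 1 hr before 700 uM copper sulfate induction and a 20 hr ambient-temperature incubation.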
TrxR1 inh: rat TrxR1 inhibition; O89049; Potency, µM (doses to about 114 µM), inactives show at the top dose activity change, negative = inhibition, most hits filed as inhibitors; recombinant rTrxR1, NADPH fluorescence consumption, selenite substrate; 1% of 390,000 active; AID 588453; further: potency means the concentration at half of the fitted maximal effect; nearly all actives have a fitted effect of over 65% in size
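Rat TrxR1 (90 nM in the dispensed reagent) was pre-reduced with 400 uM NADPH for 5 min at room temperature, then incubated with compound for 15 min. After 400 uM selenite was added, NADPH fluorescence (Ex 340/Em 450 nm) was followed for 8 min.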
Gal4-VP16 FLuc: inhibits Gal4-VP16 luciferase reporter, ROR gamma counter-screen; 3.5% of 310,000 active; Drosophila S2 Gal4-VP16 UAS-luciferase, luminescence, 20 h; Potency, µM (top dose mostly 53.6 µM), for inactives: top-dose activity, negative = inhibition, usual class: inhibitors;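 further: Gal4-VP16 expression switched on by copper sulfate through the metallothionein promoter; potency means the concentration at half of the fitted maximal effect; nearly all actives have a fitted effect of over 50% in size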
An asterisk follows results filed as active; i = inactive; ? = inconclusive; nt = no result given; [ ] = remark or other dose. Unless noted, the call rests on the fitted dose curve; in most records, active means well fitted curve in the direction sought with a large enough effect; inconclusive means small, poorly fitted or top-dose-only effect, or another doubt; inactive means no such curve, though single readings can be large; an effect the other way counts as inactive or inconclusive. On the % scale 0 is the no-effect control and ±100 the full control effect.

SMILES	Coupling enz	TrxR1 substrate	GALK inh	RORg inh	TrxR1 inh	Gal4-VP16 FLuc
Cc1cccc(NC(=O)COc2ccccc2C(=O)Nc2ccccc2)c1	nt	-3%	nt	nt	1%	nt
COc1ccc(C(=O)CC(=O)c2ccccc2O)cc1	0	-8%	8%	7.9µM*	-19%	6.3µM*
COCC1CCN(C(=O)CCc2nnc(C3(c4ccc(Cl)cc4)CCC3)o2)CC1	1	-7%	0%	4%	-8%	4%
O=C(Nc1cc(S(=O)(=O)Nc2ccccc2F)ccc1Cl)c1ccc(F)cc1F	nt	6%[57.1 µM]	nt	nt	4%[57.1 µM]	nt
COc1ccc(CCNC(=S)Nc2cc(C)cc(C)c2)cc1	2	-14%	0%	7.1µM*	10%[57.1 µM]	13µM*
COc1ccc(-c2cc(-c3cc(C)ccc3O)[nH]n2)cc1	-4	-5%	-3%	4µM*	7%	?
Cc1cc(=O)oc2cc(OC(=O)c3ccco3)ccc12	-1	54%	-1%	-4%	71µM*	0%
C[C@H](NC(=O)c1nc[nH]c1C(=O)N[C@@H](CCCCNC(=O)OC(C)(C)C)C(=O)OC(C)(C)C)c1ccccc1	-10	-4%	3%	5.6µM*	18%	11µM*
CN1CCN(c2ncc3nc(-c4cccs4)c(=O)n(CCC#N)c3n2)CC1	-3	nt	nt	0.71µM*	nt	6.3µM*
O=C(CN1CCN(c2ccccn2)CC1)N(c1ccccc1)c1ccc2ccccc2c1	0	6%	5%	43%	1%	8%
C[C@@H](NC(=O)c1nc[nH]c1C(=O)N1CCN(c2ccccc2)CC1)c1ccccc1	nt	1%	nt	nt	16%	nt
O=[N+]([O-])c1ccc(/C=N/n2c(-c3ccccc3)n[nH]c2=S)cc1	7	4%[57.1 µM]	-4%	1.3µM*	-14%[57.1 µM]	10µM*
O=C(OCc1ccc(F)cc1)c1ccc2c(c1)-c1ccccc1C2=O	nt	2%	-2%	10%	1%	-1%
CCOc1cc(NC(=S)NCC2CCCO2)c(OCC)cc1NC(=O)CC(C)C (configuration not stated)	-2	6%[57.1 µM]	5%	11µM*	11%[57.1 µM]	-13%
Cc1ccc(CNC(=O)CSc2ccsc2[N+](=O)[O-])cc1	1	-11%	6%	26%	50µM*	?
CCCNC(=O)NC(=O)COc1c(F)c(F)cc(F)c1F	4	6%[57.1 µM]	-2%	10%	7%[57.1 µM]	-1%
CCOC(=O)Cc1c(C)nc2c(-c3ccccc3)c[nH]n2c1=O	0	45%	0%	7.9µM*	10%[57.1 µM]	-7%[0.365 µM]
COc1cc2nc(CN(CCC(C)C)Cc3nc4cc(OC)c(OC)cc4c(=O)[nH]3)[nH]c(=O)c2cc1OC	0	-12%	2%	0.79µM*	2%[57.1 µM]	6.3µM*
CC(C)c1[nH]nc2c1C(Cc1ccccc1)C(C#N)=C(N)O2 (configuration not stated)	0	9%	3%	-2%	18µM*	1%
C[C@@H]1CCC[C@@]2(O[C@@H](CCO)C[C@@H](O)[C@@H]2O)O1	nt	11%[57.1 µM]	nt	nt	20%[57.1 µM]	nt
CN1CCN(c2ccc(NC(=O)c3ccc(Oc4ccccc4)cc3)cc2)CC1	-2	4%[57.1 µM]	1%	-38%	25%[57.1 µM]	3%
Cc1ccc(C(=O)NC(=S)Nc2c(C)ccc3nsnc23)cc1	-10	-4%	1%	10µM*	?	?
CCOc1ccc(N/C=C/C(=O)c2ccc(C)cc2)c([N+](=O)[O-])c1	3	8%[57.1 µM]	0%	2µM*	25%[57.1 µM]	?
CCC(C)C(=O)OC1CCC=C2C=CC(C)C(CCC3CC(O)CC(=O)O3)C21 (configuration not stated)	nt	-9%[57.1 µM]	nt	nt	-5%[11.4 µM]	nt
CCCCc1cc(=O)oc2c(CN3CCN(C)CC3)c(O)ccc12	0	i	nt	39%	?	-2%
SMILES	Coupling enz	TrxR1 substrate	GALK inh	RORg inh	TrxR1 inh	Gal4-VP16 FLuc
CCOC(=O)c1sc2nc3n(c(=O)c2c1C)CCCCC3	0	-5%	2%	-4%	5%	-3%
COc1ccc(/C=C/C(=O)c2ccc(NC(=O)c3cccs3)cc2)cc1OC	-5	-9%	-1%	2.5µM*	-16%	-20%
CN(C)c1ccc(/C=C/c2nc3ccccc3c(=O)[nH]2)cc1	4	-10%	nt	2µM*	-4%[57.1 µM]	?
O=C(O)CC(CC(=O)O)c1ccc2c(c1)OCO2	nt	0%	nt	nt	5%	nt
COc1ccc(/C=C/C(=O)NC(=S)NCC2CCCO2)cc1 (configuration not stated)	0	18%[57.1 µM]	-3%	1µM*	29%[57.1 µM]	-3%
COc1ccc(C=NNC(=S)NC23CC4CC(CC(C4)C2)C3)cc1OC	nt	3%[57.1 µM]	nt	nt	-6%[11.4 µM]	nt
CCOc1cc(/C=C2\SC(=N)N(c3nonc3N)C2=O)ccc1OCCN1CCOCC1	2	0%[57.1 µM]	1%	3.2µM*	6%[57.1 µM]	?
Cc1ccc(CNC(=O)CS(=O)Cc2nc(-c3ccccc3C)oc2C)cc1 (configuration not stated)	4	7%[57.1 µM]	1%	11µM*	?	8%
O=C(O)CC(NC(=O)C(F)(F)F)c1ccc2c(c1)OCO2 (configuration not stated)	2	8%	-2%	2%	14%[57.1 µM]	-14%
Cc1cccnc1NC(=O)c1ccco1	nt	3%[57.1 µM]	nt	nt	2%	nt
CCCCCNC(=O)[C@@H]1CSC2c3ccccc3C(=O)N21 (some centres not stated)	0	2%	2%	4%	34%	0%
CN1CCN(C(CNC(=O)c2ccc(F)cc2)c2ccc3c(c2)OCO3)CC1 (configuration not stated)	nt	6%[57.1 µM]	nt	nt	27%[57.1 µM]	nt
Cc1ccc(/C=C/C(=O)c2ccccc2O)cc1	-1	-2%	3%	-20%	-22%	3%
COC(=O)/C(=C(O)\C=C\c1ccccc1[N+](=O)[O-])c1nc2ccccc2[nH]1	-4	2%	-2%	7.9µM*	10%	?
FC(F)(F)c1ccccc1/C=N/n1c(COc2ccccc2)n[nH]c1=S	6	4%[57.1 µM]	-2%	5.6µM*	2%[57.1 µM]	10µM*
